Laboratory results as given in PubChem BioAssay AID1159580 (chemical genetic matrix, 2015).
About 2,000 (36%) of roughly 5,500 compounds were called active. Not shown: some 18% with an inconclusive outcome. Rule as the data show it: active = normalized growth mostly below about 0.91 (no sharp cut-off); inconclusive = no clear call, values can overlap the other calls; inactive = mostly above about 0.92. This is one part of the list.

Test: chemical genetic growth profiling, strain panel (AID 1159580);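 also: tested at 20 µM; growth read once vehicle control cultures reached saturation at 30 °C; 1 = growth at the plate median or of vehicle wells; lower values mean less growth of the strain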
Conditions: growth OD

Measured: normalized growth

Cc1cc(O)c(C)c(O)c1C(=O)O
inactive: S. cerevisiae deletion strains, locus YJR066W, strain TOR1, stronger effect = lower value 0.948 | S. cerevisiae deletion strains, locus YKL009W, strain mrt4, stronger effect = lower value 1.01 | S. cerevisiae deletion strains, locus YKL068W, stronger effect = lower value 0.982 | S. cerevisiae deletion strains, locus YKL085W, strain MDH1 (second series), stronger effect = lower value 0.997 | S. cerevisiae deletion strains, locus YKL085W, strain MDH1, stronger effect = lower value 0.997 | S. cerevisiae deletion strains, locus YKL160W, strain elf1, stronger effect = lower value 1.02 | S. cerevisiae deletion strains, locus YKR001C, strain vps1, stronger effect = lower value 0.971 | S. cerevisiae deletion strains, locus YKR026C, strain gcn3, stronger effect = lower value 0.983 | S. cerevisiae deletion strains, locus YKR091W, strain srl3, stronger effect = lower value 0.99 | S. cerevisiae deletion strains, locus YLL001W, strain dnm1, stronger effect = lower value 1.01 | S. cerevisiae deletion strains, locus YLL026W, stronger effect = lower value 1 | S. cerevisiae deletion strains, locus YLL041C, strain sdh2, stronger effect = lower value 0.999 | S. cerevisiae deletion strains, locus YLR027C, strain aat2, stronger effect = lower value 0.983 | S. cerevisiae deletion strains, locus YLR039C, strain RIC1, stronger effect = lower value 0.982 | S. cerevisiae deletion strains, locus YLR058C, strain SHM2, stronger effect = lower value 1.01 | S. cerevisiae deletion strains, locus YLR102C, strain apc9, stronger effect = lower value 0.987 | S. cerevisiae deletion strains, locus YLR113W, strain HOG1, stronger effect = lower value 0.99 | S. cerevisiae deletion strains, locus YLR221C, strain rsa3, stronger effect = lower value 0.991 | S. cerevisiae deletion strains, locus YLR258W, strain gsy2, stronger effect = lower value 0.994 | S. cerevisiae deletion strains, locus YLR262C, strain YPT6 (second series), stronger effect = lower value 0.944 | S. cerevisiae deletion strains, locus YLR262C, strain YPT6, stronger effect = lower value 0.972 | S. cerevisiae deletion strains, locus YLR268W, strain sec22, stronger effect = lower value 1.01 | S. cerevisiae deletion strains, locus YLR320W, strain mms22, stronger effect = lower value 0.983 | S. cerevisiae deletion strains, locus YLR342W, strain FKS1 (second series), stronger effect = lower value 0.972 | S. cerevisiae deletion strains, locus YLR342W, strain FKS1, stronger effect = lower value 0.977 | S. cerevisiae deletion strains, locus YLR357W, strain rsc2, stronger effect = lower value 0.956 | S. cerevisiae deletion strains, locus YLR370C, strain arc18, stronger effect = lower value 0.988 | S. cerevisiae deletion strains, locus YLR371W, strain rom2, stronger effect = lower value 1 | S. cerevisiae deletion strains, locus YLR384C, strain iki3, stronger effect = lower value 0.998 | S. cerevisiae deletion strains, locus YLR418C, strain cdc73, stronger effect = lower value 0.943 | S. cerevisiae deletion strains, locus YML016C, strain PPZ1, stronger effect = lower value 0.924 | S. cerevisiae deletion strains, locus YML032C, strain rad52, stronger effect = lower value 1.03 | S. cerevisiae deletion strains, locus YML120C, strain ndi1, stronger effect = lower value 0.975 | S. cerevisiae deletion strains, locus YML124C, strain tub3, stronger effect = lower value 0.989 | S. cerevisiae deletion strains, locus YMR058W, strain fet3, stronger effect = lower value 0.974 | S. cerevisiae deletion strains, locus YMR078C, strain ctf18, stronger effect = lower value 0.984 | S. cerevisiae deletion strains, locus YMR125W, strain sto1, stronger effect = lower value 0.982 | S. cerevisiae deletion strains, locus YMR129W, stronger effect = lower value 0.996 | S. cerevisiae deletion strains, locus YMR205C, strain PFK2, stronger effect = lower value 0.977 | S. cerevisiae deletion strains, locus YMR223W, strain ubp8, stronger effect = lower value 0.988 | S. cerevisiae deletion strains, locus YMR231W, strain pep5, stronger effect = lower value 0.985 | S. cerevisiae deletion strains, locus YMR263W, strain SAP30, stronger effect = lower value 1.02 | S. cerevisiae deletion strains, locus YMR307W, strain GAS1, stronger effect = lower value 1.01 | S. cerevisiae deletion strains, locus YNL067W, strain RPL9B, stronger effect = lower value 0.979 | S. cerevisiae deletion strains, locus YNL071W, strain lat1, stronger effect = lower value 0.994 | S. cerevisiae deletion strains, locus YNL153C, strain GIM3, stronger effect = lower value 0.988 | S. cerevisiae deletion strains, locus YNL183C, strain NPR1, stronger effect = lower value 0.972 | S. cerevisiae deletion strains, locus YNL209W, strain ssb2, stronger effect = lower value 0.986 | S. cerevisiae deletion strains, locus YNL233W, strain BNI4, stronger effect = lower value 0.998 | S. cerevisiae deletion strains, locus YNL248C, strain rpa49, stronger effect = lower value 0.996 | S. cerevisiae deletion strains, locus YNL250W, strain rad50, stronger effect = lower value 0.946 | S. cerevisiae deletion strains, locus YNL271C, strain bni1, stronger effect = lower value 0.969 | S. cerevisiae deletion strains, locus YNL298W, strain CLA4, stronger effect = lower value 0.98 | S. cerevisiae deletion strains, locus YNL307C, strain MCK1, stronger effect = lower value 0.98 | S. cerevisiae deletion strains, locus YNL322C, strain KRE1 (second series), stronger effect = lower value 0.965 | S. cerevisiae deletion strains, locus YNL322C, strain KRE1, stronger effect = lower value 1 | S. cerevisiae deletion strains, locus YNR049C, strain mso1, stronger effect = lower value 0.983 | S. cerevisiae deletion strains, locus YNR052C, strain pop2, stronger effect = lower value 0.966 | S. cerevisiae deletion strains, locus YOL012C, strain htz1 0.903 | S. cerevisiae deletion strains, locus YOL147C, strain pex11, stronger effect = lower value 1.01 | S. cerevisiae deletion strains, locus YOR001W, strain rrp6, stronger effect = lower value 1 | S. cerevisiae deletion strains, locus YOR061W, strain CKA2, stronger effect = lower value 1.01 | S. cerevisiae deletion strains, locus YOR069W, strain VPS5, stronger effect = lower value 0.99 | S. cerevisiae deletion strains, locus YOR070C, strain gyp1, stronger effect = lower value 0.989 | S. cerevisiae deletion strains, locus YOR080W, strain dia2, stronger effect = lower value 0.974 | S. cerevisiae deletion strains, locus YOR083W, strain WHI5, stronger effect = lower value 1.03 | S. cerevisiae deletion strains, locus YOR106W, strain vam3, stronger effect = lower value 0.972 | S. cerevisiae deletion strains, locus YOR136W, strain idh2, stronger effect = lower value 0.986 | S. cerevisiae deletion strains, locus YOR144C, strain elg1, stronger effect = lower value 0.986 | S. cerevisiae deletion strains, locus YOR184W, strain ser1, stronger effect = lower value 1.05 | S. cerevisiae deletion strains, locus YOR231W, strain MKK1, stronger effect = lower value 1.03 | S. cerevisiae deletion strains, locus YOR265W, strain rbl2, stronger effect = lower value 1 | S. cerevisiae deletion strains, locus YOR270C, strain vph1, stronger effect = lower value 0.802 | S. cerevisiae deletion strains, locus YOR290C, strain snf2, stronger effect = lower value 0.956 | S. cerevisiae deletion strains, locus YOR316C, strain cot1, stronger effect = lower value 0.977 | S. cerevisiae deletion strains, locus YPL051W, strain arl3, stronger effect = lower value 1.02 | S. cerevisiae deletion strains, locus YPL055C, strain LGE1, stronger effect = lower value 1.01 | S. cerevisiae deletion strains, locus YPL078C, strain atp4, stronger effect = lower value 1 | S. cerevisiae deletion strains, locus YPL106C, strain sse1, stronger effect = lower value 0.926 | S. cerevisiae deletion strains, locus YPL240C, strain hsp82, stronger effect = lower value 1 | S. cerevisiae deletion strains, locus YPL256C, strain CLN2, stronger effect = lower value 1.03 | S. cerevisiae deletion strains, locus YPR119W, strain clb2, stronger effect = lower value 0.997 | S. cerevisiae deletion strains, locus YPR141C, strain kar3, stronger effect = lower value 0.973 | S. cerevisiae deletion strains, locus YPR163C, strain tif3, stronger effect = lower value 0.969 | S. cerevisiae deletion strains, locus YPR167C, strain met16, stronger effect = lower value 0.972 | S. cerevisiae deletion strains, strain wtn01, stronger effect = lower value 1.01 | S. cerevisiae strains, strain wild type, stronger effect = lower value 1
